Results: PubChem BioAssay (EPA / NIEHS)
Values joined by “and” are separate entries in the source; they are usually repeats but may differ in a detail not shown here. Equal values may be shown once. Inconclusive results are not listed. Where a structure was tested more than once in an assay, its records may differ in their call. Active and inactive are the calls of the source. Rule for the calls, unless noted: active = hit-call score of the fitted dose curve at least 0.9, where 1 is the maximum; inactive = score below 0.9.

What was measured:
[1] = BSK_BT_Bcell_Proliferation: Viability Assessment in the BioMAP Diversity Plus: BT Assay for B cell Proliferation (AID 2284227); settings: primary human B cells with PBMC
Method in brief: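 Human B cells co-cultured with PBMC were dosed with test chemicals and relative cell number was quantified by SRB staining at 72 h. Cells were fixed in 10% TCA, stained with 0.1% SRB and read at 560 nm. Activity was fitted in the positive direction against DMSO.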

[2] = read-out: Interleukin 6 (IL6), IL6 (gene 3569); experiment: BSK_BT_xIL6: BioMAP Diversity Plus: BT Assay for Interleukin 6 (IL6) Biomarker Activity (AID 2284228); settings: primary human B cells with PBMC
Method in brief: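 B cells and peripheral blood mononuclear cells (human primary co-culture) were dosed with chemical, and after 24 h IL-6 released into the medium was measured by Luminex xMAP. Responses were analysed as gain of signal over DMSO control.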

[3] = read-out: Interleukin 17A (IL17A), IL17A (gene 3605); experiment: BSK_BT_xIL17A: BioMAP Diversity Plus: BT Assay for Interleukin 17A (IL17A) Biomarker Activity (AID 2284229); settings: primary human B cells with PBMC
Method in brief: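 Secreted IL-17A was the measured endpoint, read by Luminex xMAP multiplex in supernatants of a human B cell/PBMC co-culture harvested 24 h after chemical dosing. Signal increase relative to DMSO defined activity.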

[4] = read-out: Tumor necrosis factor (Homo sapiens) (UniProt P01375); experiment: BSK_BT_xTNFa: BioMAP Diversity Plus: BT Assay for Tumor necrosis factor alpha (TNF-alpha) Biomarker Activity (AID 2284230); settings: primary human B cells with PBMC
Method in brief: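 B cells with PBMC in co-culture, dosed and sampled at 24 h; secreted TNF-alpha measured by Luminex xMAP bead assay. Activity fitted in the gain direction against DMSO as negative control and baseline.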

[5] = read-out: Vascular cell adhesion molecule 1 (VCAM1), VCAM1 (gene 7412); experiment: BSK_MyoF_VCAM1: BioMAP Diversity Plus: MyoF Assay for Vascular cell adhesion molecule 1 (VCAM1) Biomarker Activity (AID 2284231); settings: primary human lung fibroblasts
Description: BSK_MyoF is a cell-based, multiplexed-readout assay that uses lung fibroblasts, […], with measurements taken at 24 hours after chemical dosing in a microplate: 96-well plate.BSK_MyoF_VCAM1 is an assay component measured in the BSK_MyoF assay. It measures VCAM-1 antibody related to regulation of gene expression using ELISA technology.Data from the assay component BSK_MyoF_VCAM1 was analyzed at the endpoint, BSK_MyoF_VCAM1, in the positive analysis fitting direction relative to DMSO as the negative control and baseline of activity. Using a type of binding reporter, gain or loss-of-signal activity can be used to understand protein changes. […]
The levels of cell surface (or secreted, indicated by the prefix "s") biomarker endpoints were measured by ELISA. Overt cytotoxicity to cells in confluent adherent cultures (all systems other than the BT system) was assessed by measuring total protein levels using sulforhodamine B (SRB) staining in parallel cultures at the time of biomarker measurements, indicated as SRB endpoints. For proliferation assays for adherent cell types, individual cell types are cultured at sub-confluence and relative cell numbers quantified by SRB staining at time points optimized for each system (48 h: 3C and CASM3C systems; 72 h: BT and HDF3CGF systems; 96 h: SAg system). […] Plates were read after 6 h.

[6] = UKN2_HCS_IMR90_cell_viability: Viability Assessment in the University of Konstanz (UKN) Leist Lab Neural Crest Cell Migration Assay in human induced IMR90 Pluripotent Stem Cells (UKN2) (AID 2284233);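 note: cells exposed to compound for 24 h after a 24 h migration phase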
Method in brief: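 Viability read as calcein-AM fluorescence by high-content imaging, Hoechst co-stain, 30 min. Human iPSC (IMR90) neural crest cells had migrated 24 h into stopper-defined gaps before 24 h chemical exposure. Fitted bidirectionally relative to DMSO.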

[7] = CCTE_Mundy_HCI_Cortical_NOG_NeuronCount: CCTE's Neurite Outgrowth Assay in rat cortical cells for Neuron Count, Mundy Lab (AID 2284236; active = hit-call score of the fitted dose curve at least 0.9, where 1 is the maximum;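 note: neurons counted by imaging betaIII-tubulin and Hoechst stained cortical cells; cells exposed to compound for about 48 hours before fixation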)
Method in brief: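 Read-out: neuron number by high-content imaging of betaIII-tubulin (Alexa Fluor-488) and Hoechst-labelled rat primary cortical cells.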

[8] = TAMU_HCS_1.5hr_SingleDonor1434_Cytotoxicity: Cytotoxicity Assessment using High-content Screening (HCS) Fluorescent Imaging for the Texas A&M University (TAMU) 1.5-hr Human Induced Pluripotent Stem Cell (iPSC)-derived Cardiotoxicity Assay (AID 2284234; active = hit-call score of the fitted dose curve at least 0.9, where 1 is the maximum)
Method in brief: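 Nuclear counts from Hoechst 33342 imaging define cytotoxicity here, with EC10 (10% cell-count loss relative to DMSO) as point of departure. iPSC cardiomyocytes received 0.2-100 uM test chemical in 0.5% DMSO for 1.5 h at 37 C.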

[9] = TAMU_PeakParms_SingleDonor1434_QT: Texas A&M University (TAMU) 1.5-hr Human Induced Pluripotent Stem Cell (iPSC)-derived Cardiomyocytes Calcium (Ca+2) Flux Assay for Cardiotoxicity: QT (decay-rise ratio) (AID 2284235; active = hit-call score of the fitted dose curve at least 0.9, where 1 is the maximum)
Method in brief: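 Decay/rise ratio of calcium-flux fluorescence scored after 90 min exposure (37C) of donor 1434 iPSC cardiomyocytes to 0.2–100 uM (0.5% DMSO). Beat-cessation and severe-notch points removed; POD is EC05, a 5% rise over DMSO.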

[10] = UKN4_HCS_LUHMES_cell_viability: Viability Assessment in the University of Konstanz (UKN) Leist Lab Neurite Outgrowth Assay in human LUHMES cells (UKN4) (AID 2284232)
Method in brief: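 Cells switched to differentiation medium at day 0, replated on day 2 in medium lacking cAMP and GDNF, and compound-treated once attached. Live staining began 23.5 h later, imaging followed at 24 h.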

Sequence of Tumor necrosis factor (Homo sapiens) (P01375 whole entry, looked up): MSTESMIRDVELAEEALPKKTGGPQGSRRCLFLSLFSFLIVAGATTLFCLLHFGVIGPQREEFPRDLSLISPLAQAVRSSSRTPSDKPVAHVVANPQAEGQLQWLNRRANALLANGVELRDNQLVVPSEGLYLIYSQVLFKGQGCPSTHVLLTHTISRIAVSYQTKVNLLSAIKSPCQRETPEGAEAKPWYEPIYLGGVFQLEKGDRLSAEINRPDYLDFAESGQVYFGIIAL

For `CN(C)[C@@H]1C(=O)C(C(N)=O)=C(O)[C@@]2(O)C(=O)C3=C(O)c4c(O)cccc4[C@@](C)(O)[C@H]3[C@H](O)[C@@H]12`, the outcome [1] was “inactive”, the outcome [2] was “inactive” and the outcome [3] was “inactive”. For the same compound, the outcome [4] was “inactive”, the outcome [5] was “inactive” and the AC50 [6] was 90 µM (active). For the same compound, the AC50 [7] was 76.9 µM (active).

With `CCCCSP(=O)(SCCCC)SCCCC` the outcome [6] was “inactive” and the AC50 [7] was 86.4 µM (active) and 68.4 µM (active).

With `CC1=NNC(=O)N(/N=C/c2cccnc2)C1` the outcome [7] was “inactive”.

In the case of `COP(=O)(OC)OC(Br)C(Cl)(Cl)Br` (stereo not given), the AC50 [6] is reported as 21.6 µM (active) and the AC50 [7] is reported as 30.2 µM (active) and 29.5 µM (active).

In the case of `CCOP(=O)(OCC)Oc1cc(C)nc(C(C)C)n1`, the outcome [6] is reported as “inactive” and the outcome [7] is reported as “inactive”.

With `CCOP(=S)(OCC)Oc1ccc([N+](=O)[O-])cc1` the outcome [8] was “inactive” and the outcome [9] was “inactive”.

For `CCCSP(=O)(OCC)Oc1ccc(Br)cc1Cl` (stereo not given), the outcome [7] was “inactive”.

In the case of `CCCSP(=O)(OCC)SCCC`, the outcome [6] is reported as “inactive” and the outcome [7] is reported as “inactive”.

For `CCOP(=S)(OCC)OC(Cl)C(Cl)(Cl)Cl` (stereo not given), the outcome [6] was “inactive” and the AC50 [7] was 50 µM (active) and 21.7 µM (active).

For `CON=C(C(=O)OC)c1ccccc1CON=C(C)c1cccc(C(F)(F)F)c1`, the AC50 [6] was 50 µM (active) and the AC50 [7] was 1.78 µM (active).

In the case of `CCOP(=O)(NC(C)C)Oc1ccc(SC)c(C)c1` (stereo not given), the outcome [6] is reported as “inactive” and the outcome [7] is reported as “inactive”.

With `CCOC(=O)CC(SP(=O)(OC)OC)C(=O)OCC` (stereo not given) the outcome [10] was “inactive” and the outcome [6] was “inactive”.

For `CCOP(=S)(Oc1cnc(C(C)(C)C)nc1)OC(C)C` (stereo not given), the outcome [6] was “inactive”, the AC50 [7] was 28 µM (active) and the outcome [7] was “inactive”.

In the case of `O=[N+]([O-])c1cc(C(F)(F)F)c(Cl)c([N+](=O)[O-])c1Nc1ncc(C(F)(F)F)cc1Cl`, the AC50 [1] is reported as 2.57 µM (active), the AC50 [2] is reported as 3.72 µM (active) and the AC50 [3] is reported as 0.73 µM (active). For the same compound, the AC50 [4] was 3.97 µM (active), the AC50 [5] was 2.53 µM (active) and the AC50 [6] was 1.48 µM (active). For the same compound, the AC50 [7] was 1.94 µM (active).

With `C=C(C)[C@H]1Cc2c(ccc3c2O[C@@H]2COc4cc(OC)c(OC)cc4[C@@H]2C3=O)O1` the AC50 [8] was 0.01 µM (active), the outcome [9] was “inactive” and the AC50 [7] was 0.135 µM (active).

With `CCOP(=S)(OCC)Oc1ccc2c(C)c(Cl)c(=O)oc2c1` the outcome [7] was “inactive”.

In the case of `CC(=NC#N)N(C)Cc1ccc(Cl)nc1`, the outcome [10] is reported as “inactive”, the outcome [6] is reported as “inactive” and the outcome [7] is reported as “inactive”.

For `CSC1=N[C@@](C)(c2ccccc2)C(=O)N1Nc1ccccc1`, the outcome [7] was “inactive”.

In the case of `CC[C@H](C)[C@H]1O[C@]2(C=C[C@@H]1C)C[C@@H]1C[C@@H](C/C=C(\C)[C@@H](O[C@H]3C[C@H](OC)[C@@H](O[C@H]4C[C@H](OC)[C@@H](NC)[C@H](C)O4)[C@H](C)O3)[C@@H](C)/C=C/C=C3\CO[C@@H]4[C@H](O)C(C)=C[C@@H](C(=O)O1)[C@]34O)O2`, the AC50 [10] is reported as 1.76 µM (active), the AC50 [6] is reported as 3.1 µM (active) and 3.81 µM (active) and the AC50 [7] is reported as 1.23 µM (active) and 1.7 µM (active).

For `CC(C)N(C(=O)SCC(Cl)=C(Cl)Cl)C(C)C`, the AC50 [10] was 19.3 µM (active) and the outcome [7] was “inactive”.
